# In PubChem BioAssay:
# Test: probe aShh binding to arrayed compounds – biochemical, biotinylated probe, 635/667 nm fluorescence, primary screen (AID 1114);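 note: probe is biotin-labelled aShh protein from a stem cell growth factor screen; measures binding of labelled protein to compounds printed on the slide; score merges feature fluorescence at 667 nm with signal-to-noise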
# Settings: small-molecule microarray, higher = more signal
row,Structure (SMILES),composite z-score
1,COc1ccc(C(=O)Nc2ccc(CN3C(=O)[C@]4(O[C@H](CC(=O)N5Cc6ccccc6C[C@H]5CO)[C@@H]([Si](C)(C)c5ccc(OC)cc5)[C@@H]4C)c4ccccc43)cc2)cc1,-0.232
2,Cn1cccc1C(O)C1C=CC2C(=O)N(c3ccccc3)C(=O)C2N1Nc1ccccc1 (centres undefined),-0.0578
3,CCOC(=O)C[C@H]1[C@H](OC(=O)c2cc3ccccc3oc2=O)[C@@H](NC(=O)CC(C)C)c2cc(OCCCO)ccc2N1C(=O)c1ccc2ccccc2n1,-0.154
4,CC[C@@H]1C=C(C(=O)O)[C@H](c2ccccc2)N1S(=O)(=O)c1ccc(C)cc1,0.162
5,C=CC[C@@H](OC(=O)Nc1ccc(SC)cc1)c1ccc(O)c(F)c1,0.42

# Test: probe aNog binding to arrayed compounds – biochemical, biotinylated probe, 635/667 nm fluorescence, primary screen (AID 1115);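 note: probe is biotinylated aNog protein used at 0.15 µg/mL for 1 h at 4 C; z-score combines 667 nm fluorescence of each spot with its signal to noise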
# Settings: small-molecule microarray, higher = more signal
row,Structure (SMILES),composite z-score
1,C[C@@H]1NC(=O)[C@@H](Cc2ccccc2)NC(=O)[C@@]23C(=O)N[C@@H](Cc4ccccc4)C2[C@H](C)[C@@]2(C)O[C@H]2C3/C=C/C/C=C\CNC1=O (some centres undefined),-0.281
2,COc1cccc(C)c1NC(=O)O[C@H]1[C@H](OC(=O)Nc2ccc3c(c2)OCO3)[C@@H](OC(=O)Nc2ccc3c(c2)OCO3)[C@@H](OC)O[C@@H]1CO,-0.0899
3,C=C(COC)/C(=C/C[C@H](OC(=O)c1ccncc1)c1ccc(CO)o1)c1cnc2ccccc2c1,-0.12
4,CC(C)=C1C(=O)C(c2ccccc2)=C2CN3C(=O)N(CCc4ccccc4)C(=O)[C@]3(Cc3ccc(C(F)(F)F)cc3)[C@H]21,-0.781
5,CCCCNC(=O)c1ccc(C#CC(C)(C)C)c(OC(C)=O)c1,-0.256
6,C=CCC(OC(C)=O)[C@@H]1[C@@H](N(Cc2cccc3ccccc23)C(=O)Cc2ccc(OC)cc2)c2cc(OCCCO)ccc2N1C(=O)c1ccc(-c2ccccc2)cc1 (some centres undefined),0.546
7,COc1cc(NN2C(C(O)c3ccc(N(C)C)cc3)C=CC3C(=O)N(c4ccccc4)C(=O)C32)cc(OC)c1OC (centres undefined),0.531
8,CCCC[C@@H](O)C1=C(COC)C[C@H]2C(=O)N(C)C(=O)[C@H]2[C@H]1CO,-0.267
9,CC1CC/C=C\[C@H]2OC34C=CCN(c5ccc6ccccc6c5)C(=O)[C@H]3N(CCCO)C(=O)[C@@H]4C2C(=O)O1 (some centres undefined),-0.285
10,CC(C)C(CO)N1C(=O)[C@@H]2[C@H]3C(=O)OCC=C[C@H]3OC23C=CCN(c2ccc(Cl)cc2)C(=O)[C@@H]13 (some centres undefined),-0.196
11,CCCN1C(=O)[C@@]2(Cc3ccccc31)N=C(c1ccc(OCCCO)cc1)O[C@H]2c1ccccc1,0.587
12,O=C(O)[C@@H]1[C@@H]2C(=O)N(c3ccccc3)C(=O)[C@@H]2C[C@@H]1Sc1ccccc1,-0.0554
13,COCCOC(=O)N1C(=O)[C@@]2(c3cc(C#CCNC(N)=O)ccc31)[C@H](C(N)=O)[C@H]1C(=O)O[C@H](c3ccccc3)[C@H](c3ccccc3)N1[C@@H]2c1ccccc1OCCO,-0.288
14,COC(=O)[C@@]1(Cc2ccc(OC)cc2)[C@H]2c3cc(C(=O)N4CCCC4)n(CCO)c3C[C@H]2CN1C(=O)c1ccccc1,1.85
15,C[N+](C)(C)CCCCCCNC(=O)[C@@H]1C[C@@H]2C(=O)N3CCC[C@H]3C(=O)N2[C@@H]1c1ccc(O)cc1,-0.29
16,O=C1O[C@@H](c2ccccc2)[C@@H](c2ccccc2)N2[C@@H](c3ccc(O)cc3)[C@]3(C(=O)Nc4ccc(C#CCCO)cc43)[C@@H](C(=O)N3CCN(c4ncccn4)CC3)[C@H]12,0.498
17,CC(C)c1ccc(NN2C(C(O)c3ccc(F)cc3)C=CC3C(=O)N(c4ccccc4)C(=O)C32)cc1 (centres undefined),1.75
18,C[N+](C)(C)CCCC[C@@H]1NC(=O)[C@@H]2C[C@H](C(=O)NCCCCCCN)[C@H](c3cccc(OCCO)c3)N2C1=O,0.662
19,Cc1ccc(S[C@]2(C(=O)NCC(F)(F)F)CC(=O)N(Cc3cc(C(F)(F)F)cc(C(F)(F)F)c3)[C@@H]2c2ccc(CO)cc2I)cc1,-0.426
20,C=C[C@H]1C(C(=O)OCC)=CC[C@@H](c2ccccc2)N1S(=O)(=O)c1ccc(C)cc1,-0.289
21,CCCCN1CC=CC23O[C@@H]4/C=C\CCCOC(=O)C4[C@H]2C(=O)N(CCO)[C@@H]3C1=O (some centres undefined),-0.158
22,CCCCN1CC=CC23O[C@@H]4/C=C\CCC(C)OC(=O)C4[C@H]2C(=O)N(CCCO)[C@@H]3C1=O (some centres undefined),-0.362
23,O=C(NCc1ccc(F)cc1)[C@H]1C[C@H]2C(=O)NCC(=O)N2[C@H]1c1ccc(O)cc1,-0.132
24,CCOC(=O)C[C@H]1[C@H](OC(=O)Cc2ccc3c(c2)OCO3)[C@@H](NC(=O)c2ccc3ccccc3n2)c2cc(OCCCO)ccc2N1C(=O)c1ccccc1,0.0589
